Measured values from PubChem BioAssay (NCI).
Compounds without any hit were thinned out: in the full panel of roughly 83,000, 20% have a hit.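 Compound tested at a single concentration for 48 hours in 96-well plates; a percent growth value below 10 was scored as active.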 Unmarked numbers belong to inactive results. Calls of active or inactive are those of the source.

Experiments:
Assay in all cases: NCI-60 one-dose screen, 48 h (100 = growth as untreated, 0 = no growth, -100 = all killed)
SK-MEL-2 melanoma = details: 10 µM unless noted
EKVX NSCLC = details: 10 µM unless noted
TK-10 renal = details: 10 µM unless noted
ACHN renal = details: 10 µM unless noted
CAKI-1 renal = details: 10 µM unless noted
A498 renal = details: 10 µM
HL-60(TB) leukemia = details: 10 µM unless noted
CCRF-CEM leukemia = details: 10 µM unless noted
MOLT-4 leukemia = details: 10 µM unless noted
SR leukemia = details: 10 µM unless noted
OVCAR-8 ovarian = details: 10 µM unless noted
OVCAR-5 ovarian = details: 10 µM unless noted
OVCAR-4 ovarian = details: 10 µM unless noted
IGROV1 ovarian = details: 10 µM unless noted
OVCAR-3 ovarian = details: 10 µM unless noted
HS 578T breast = details: 10 µM unless noted
UO-31 renal = details: 10 µM unless noted
RPMI-8226 leukemia = details: 10 µM unless noted
SK-OV-3 ovarian = details: 10 µM unless noted
SN12C renal = details: 10 µM unless noted

SMILES	growth (SK-MEL-2 melanoma)	growth (EKVX NSCLC) [%]	growth (TK-10 renal) [%]	growth (ACHN renal)	growth (CAKI-1 renal) [%]	growth (A498 renal)	growth (HL-60(TB) leukemia)	growth (CCRF-CEM leukemia)	growth (MOLT-4 leukemia)	growth (SR leukemia)	growth (OVCAR-8 ovarian)	growth (OVCAR-5 ovarian)	growth (OVCAR-4 ovarian) [%]	growth (IGROV1 ovarian)	growth (OVCAR-3 ovarian)	growth (HS 578T breast)	growth (UO-31 renal) [%]	growth (RPMI-8226 leukemia)	growth (SK-OV-3 ovarian)	growth (SN12C renal) [%]
O=C1OCC2=C1C(c1ccccc1)c1cc3c(cc1N2)OCO3 (stereo not drawn)	15.6%	48	56.9	27.1%	38.8	-6.52% (active)	2.29% (active)	11.6%	21.2%	8.69% (active)	5.45% (active)	43.5%	41.4	36.4%	-46% (active)	43.2%				
CC(C)[C@@H]1NC(=O)[C@]2(C)CSC(=N2)c2csc(n2)CNC(=O)C[C@@H](/C=C/CCS)OC1=O	-28.2% (active)	32.4		5.8% (active)		-74.8% (active)	8.48% (active)	9.97% (active)	7.47% (active)	12%	-11.9% (active)	25%	27.7	0.877% (active)	-21.3% (active)	7.81% (active)	10.4	-15.4% (active)		
CC12CCC3C(C=CC4=C(N)C(=O)CCC43C)C1CCC2=O (stereo not drawn)	74.4%	98	85.6	88.2%	84.1	99.2%	52.5%	6.62% (active)	57.2%	-18.1% (active)	44%	108%	62	49.5%	64.6%	113%			120%	
COc1cc([C@@H]2c3cc4c(cc3[C@H](OC(C)=O)[C@H]3COC(=O)[C@@H]23)OCO4)cc(OC)c1OC	40.2%	33.1	41.8	29.8%		-15.7% (active)	-1.71% (active)	22.6%	16.4%	15.6%	6.28% (active)	26.4%	29.9	16.8%	13.2%	7.08% (active)	38.9	23.6%	-10.2% (active)	
COC1OC(CO)C(O)C(O)[CH]1[Hg][O]C(C)=O (stereo not drawn)	107%	111	111	98.5%	101	106%	94.6%	96.1%	91.1%	64.3%	103%		95.6	86.9%	75.9%	89.8%	101	104%	117%	
CC(=O)O[C@H]1C(=O)[C@@]2(C)[C@H]([C@H](OC(=O)c3ccccc3)[C@]3(O)C[C@H](OC(=O)[C@H](OC(=O)OC[C@H]4COC(C)(C)O4)[C@@H](NC(=O)c4ccccc4)c4ccccc4)C(C)=C1C3(C)C)[C@]1(OC(C)=O)CO[C@@H]1C[C@@H]2O	14.3%	27.1	25.6	34.5%	20.7	21.1%	3.13% (active)	17%	11.7%	17.9%	15.9%	6.17% (active)	55.6	18.8%	6.13% (active)	3.36% (active)	33.8		22.2%	
O=[N+]([O-])CC(O)C(Cl)(Cl)Cl (stereo not drawn)	150%	101	110	96.5%		87.3%	83.7%	-21.1% (active)	107%	98.5%	116%		94.2	102%	116%		80.2	71.7%	100%	
CCCCCCCCCCCCNC(c1ccccc1)C(O)c1ccccc1 (stereo not drawn)	92.8%	92.6	98.8	67.4%		116%	66.8%	63.1%	61.7%	-14.3% (active)	67.9%	92.9%	10.5	53.7%	83.8%		72	18.3%	95.8%	
COc1ccc(S(=O)(=O)Nc2c(/C=C\c3cc(OC)c(OC)c(OC)c3)ccc(OC)c2O)cc1OC	9.91% (active)		70.9	29.6%	22.8		4.28% (active)	12%	16.8%	15.9%	20.3%		43	23.9%	-20.9% (active)	16.3%	49.3	25.4%	9.89% (active)	31
